Inconclusive results are not listed. Activity calls are given as the source filed them. Unless noted, the call rests on the fitted dose curve; in most records, active means well fitted curve in the direction sought with a large enough effect in the repeat runs; inconclusive means weak or mixed curves; inactive means no such curve, though single readings can be large; an effect the other way counts as inactive or inconclusive.
Legend:
[1] = qHTS assay to identify small molecule antagonists of the sonic hedgehog signaling (Shh) pathway (AID 1259369; calls by dose curve; further: nearly all actives have a fitted effect of over 45% in size)
In short: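 Read-out is luminescence from a firefly luciferase gene controlled by the Gli1 response element, in 3T3Gli1-Luc cells pre-incubated 4hr then exposed to compounds and conditioned medium for 24hr.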

[2] = molecular target: Estrogen receptor beta (Homo sapiens) (UniProt Q92731); assay: qHTS assay to identify small molecule agonists of the estrogen receptor beta (ER-beta) signaling pathway (AID 1259377; active means well fitted activation curve with a large enough effect in the signal ratio in the repeat runs, not every such curve was filed as active; the % refers to the signal ratio)
In short: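 Ratiometric beta-lactamase FRET read-out came after 2 h substrate loading at room temperature. It followed 16 h compound treatment at 37C of GripTite HEK293T cells carrying a UAS-bla reporter, plated in 2% charcoal-stripped FBS medium.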

[3] = molecular target: Estrogen receptor beta (Homo sapiens) (UniProt Q92731); assay: qHTS assay to identify small molecule antagonists of the estrogen receptor beta (ER-beta) signaling pathway (AID 1259378; active means well fitted inhibition curve with a large enough effect in the signal ratio in the repeat runs, not every such curve was filed as active; the % refers to the signal ratio)
In short: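 ER-beta-UAS-bla HEK293T (GripTite) cells in 2% charcoal-stripped FBS medium were preincubated 6 hr at 37C, dosed with compound, then stimulated with 1 nM E2 (final) for 16 hr; beta-lactamase reporter read by B/G FRET fluorescence after 2 hr substrate loading.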

[4] = qHTS assay to identify small molecule agonists of the androgen receptor (AR) signaling pathway in the presence of an antagonist - cell viability counter screen (AID 1259379);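 further: MDA-kb2 human breast cancer cells carrying an MMTV luciferase reporter; series mostly up to about 92 µM; nearly all actives have a fitted effect of over 25% in size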
In short: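 Each compound was tested at 15 concentrations on MDA-kb2 cells in the presence of 3.0uM nilutamide. Viability was measured by CellTiter-Fluor fluorescence after a 16 hr incubation at 37C in a CO2-free atmosphere.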

[5] = qHTS assay to identify small molecule agonists of the estrogen receptor beta (ER-beta) signaling pathway - cell viability counter screen (AID 1259380); further: nearly all actives have a fitted effect of over 30% in size
In short: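 Compounds dissolved in DMSO were pin-transferred onto ER-beta-UAS-bla HEK293T cells that had settled 6 hr, and exposure ran 16 hr at 37C. Following the reporter read, CellTiter-Glo luminescence after 30 min at room temperature indicated cytotoxicity.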

[6] = qHTS assay to identify small molecule antagonists of the estrogen receptor beta (ER-beta) signaling pathway - cell viability counter screen (AID 1259382); further: series mostly up to about 92 µM; nearly all actives have a fitted effect of over 55% in size
In short: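 CellTiter-Glo ATP luminescence measured after the LiveBLAzer read in the same wells; ER-beta-UAS-bla HEK293T cells, 16 hr compound treatment with 1nM 17-beta-estradiol agonist at 37C, 5% CO2.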

[7] = molecular target: Estrogen receptor (Homo sapiens) (UniProt P03372); assay: qHTS assay to identify small molecule agonists of the estrogen receptor alpha (ER-alpha) signaling pathway in the presence of an antagonist (AID 1259383; calls by dose curve; further: top concentration of the series differs between compounds; nearly all actives have a fitted effect of over 15% in size)
In short: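 Luminescent ERE-luciferase reporter, VM7Luc4E2 cells (endogenous ER-alpha); 10.0nM ICI-182,780 final; 15-point compound titration; 22hr at 37C; ONE-Glo, 30min RT.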

[8] = qHTS assay to identify small molecule agonists or antagonists of the thyroid stimulating hormone receptor (TSHR) signaling pathway - wild type cell line counter screen (AID 1259384; calls by dose curve)
In short: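 Wild-type HEK293 cells were plated 18 h at 37 C/5% CO2, pin-dosed with compound plus Ro20-1724 medium, held 30 min at room temperature, then given cAMP-d2 and anti-cAMP-cryptate; fluorescence was read after 1 h. Fifteen concentrations, triplicate.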

[9] = molecular target: Thyrotropin receptor (Homo sapiens) (UniProt P16473); assay: qHTS assay to identify small molecule antagonists of the thyroid stimulating hormone receptor (TSHR) signaling pathway (AID 1259385; calls by dose curve; further: nearly all actives have a fitted effect of over 20% in size)
In short: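 TSHR-HEK293 cells were plated and held 18 h at 37C/5% CO2, then given compound plus Ro20-1724 and stimulated with TSH at 1.5 ng/mL final. After 30 min at room temperature, cAMP was detected with cAMP-d2/anti-cAMP-cryptate (1 h) by fluorescence.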

[10] = qHTS assay to identify small molecule agonists of the estrogen receptor alpha (ER-alpha) signaling pathway in the presence of an antagonist - cell viability counter screen (AID 1259386);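 further: series mostly up to about 92 µM; cells exposed to compounds for 22 h at 37 °C before the viability read; nearly all actives have a fitted effect of over 30% in size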
In short: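 Using estrogen-depleted VM7Luc4E2 cells, the 15-concentration compound series was applied together with 10.0nM ICI-182,780 and incubated 22hr at 37C/5% CO2. Cell viability was then scored by CellTiter-Fluor.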

[11] = molecular target: Progesterone receptor (Homo sapiens) (UniProt P06401); assay: qHTS assay to identify small molecule agonists of the progesterone receptor (PR) signaling pathway (AID 1346784; calls by dose curve; further: nearly all actives have a fitted effect of over 30% in size)
In short: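 Agonist qHTS: compounds pinned onto 3,000 PR-UAS-bla HEK 293T cells per well in charcoal-stripped serum medium, 16hr at 37C, then beta-lactamase activity measured by LiveBLAzer FRET fluorescence after 2 hours at room temperature.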

[12] = qHTS assay to identify small molecule antagonists of the progesterone receptor (PR) signaling pathway - cell viability counter screen (AID 1346798); further: series mostly up to about 92 µM; nearly all actives have a fitted effect of over 50% in size
In short: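 Cytotoxicity read as CellTiter-Glo luminescence (30 min, room temperature) in the same wells as the beta-lactamase readout. HEK293T PR-UAS-bla cells in charcoal-stripped 2% FBS received compound and R5020, then 16 h at 37C, 5% CO2.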

[13] = qHTS assay to identify small molecule agonists of the progesterone receptor (PR) signaling pathway - cell viability counter screen (AID 1346799; calls by dose curve; further: nearly all actives have a fitted effect of over 45% in size)
In short: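 Cytotoxicity measured by CellTiter-Glo luminescence (30 min, RT) in the same wells as the PR beta-lactamase agonist read. Those HEK293T cells had 16 h compound treatment at 37 C in 2% charcoal-stripped FBS medium.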

[14] = qHTS assay to identify small molecule antagonists of the TGF-beta/Smad signaling pathway - cell viability counter screen (AID 1346824); further: nearly all actives have a fitted effect of over 50% in size
In short: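 SBE-bla HEK 293T cells were plated overnight at 37 C, then given compounds in DMSO plus TGF-beta1 (added as 0.25 ng/mL solution) for 5 hr. After the bla read, CellTiter-Glo was added to the same wells and luminescence read after 30 min at room temperature.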

[15] = qHTS assay to identify small molecule agonists of the TGF-beta/Smad signaling pathway - cell viability counter screen (AID 1346829); further: top concentration of the series differs between compounds; nearly all actives have a fitted effect of over 45% in size
In short: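 Here the cytotoxicity of library compounds is measured in SBE-bla HEK 293T cells treated for 5 hr, using CellTiter-Glo added to wells already read for the beta-lactamase reporter.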

[16] = qHTS assay to identify small molecule agonists of the TGF-beta/Smad signaling pathway (AID 1346859; active means well fitted activation curve with a large enough effect in the signal ratio in the repeat runs, not every such curve was filed as active; the % refers to the signal ratio; further: series mostly up to about 77 µM)
In short: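 Fluorescence (ex 405 nm; em 460 and 530 nm) was read 2 h after LiveBLAzer FRET substrate at RT. The preceding compound treatment of overnight-plated SBE-bla HEK293T cells lasted 5 h at 37 C.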

[17] = molecular target: Thyrotropin-releasing hormone receptor (Homo sapiens) (UniProt P34981); assay: qHTS assay to identify small molecule agonists of the thyrotropin-releasing hormone receptor (TRHR) signaling pathway (AID 1346891; calls by dose curve; further: series mostly up to about 58 µM)
In short: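 Agonist-mode intracellular calcium readout: kinetic fluorescence over 3 min at 1 s intervals after compound addition to TRHR-HEK293 cells (18 h seeded, 2 h dye-loaded at 37 C). Fifteen concentrations, triplicates.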

[18] = molecular target: Androgen receptor (Homo sapiens) (UniProt P10275); assay: qHTS assay to identify small molecule agonists of the androgen receptor (AR) signaling pathway in the presence of an antagonist (AID 1259381; calls by dose curve; further: nearly all actives have a fitted effect of over 15% in size)
In short: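 Plated MDA-kb2 cells (3,000/well) were pre-incubated 5hr, given nilutamide (3.0uM final) or buffer, then dosed with compounds in DMSO at 15 concentrations. Luciferase activity was quantified by luminescence after 16hr at 37C.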

[19] = molecular target: Progesterone receptor (Homo sapiens) (UniProt P06401); assay: qHTS assay to identify small molecule antagonists of the progesterone receptor (PR) signaling pathway (AID 1346795; active means well fitted inhibition curve with a large enough effect in the signal ratio in the repeat runs, not every such curve was filed as active; the % refers to the signal ratio)
In short: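 Antagonist mode with agonist R5020 at 1 nM final and 16 hr incubation at 37C. Reporter was beta-lactamase driven by UAS in HEK293T (PR-UAS-bla), 2% charcoal-stripped serum; signal from LiveBLAzer FRET substrate, 2 hr at room temperature.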

[20] = molecular target: Thyrotropin-releasing hormone receptor (Homo sapiens) (UniProt P34981); assay: qHTS assay to identify small molecule antagonists of the thyrotropin-releasing hormone receptor (TRHR) signaling pathway (AID 1346877; active means well fitted inhibition curve with a large enough effect in the repeat runs, not every such curve was filed as active; further: series mostly up to about 51 µM)
In short: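 Calcium signal in dye-loaded TRHR/HEK293 cells; compounds added 5 min before TRH (1 nM final); fluorescence monitored 3 min at 1 s steps.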

Measured: Potency

Sequence of Progesterone receptor (Homo sapiens) (P06401 whole entry, looked up): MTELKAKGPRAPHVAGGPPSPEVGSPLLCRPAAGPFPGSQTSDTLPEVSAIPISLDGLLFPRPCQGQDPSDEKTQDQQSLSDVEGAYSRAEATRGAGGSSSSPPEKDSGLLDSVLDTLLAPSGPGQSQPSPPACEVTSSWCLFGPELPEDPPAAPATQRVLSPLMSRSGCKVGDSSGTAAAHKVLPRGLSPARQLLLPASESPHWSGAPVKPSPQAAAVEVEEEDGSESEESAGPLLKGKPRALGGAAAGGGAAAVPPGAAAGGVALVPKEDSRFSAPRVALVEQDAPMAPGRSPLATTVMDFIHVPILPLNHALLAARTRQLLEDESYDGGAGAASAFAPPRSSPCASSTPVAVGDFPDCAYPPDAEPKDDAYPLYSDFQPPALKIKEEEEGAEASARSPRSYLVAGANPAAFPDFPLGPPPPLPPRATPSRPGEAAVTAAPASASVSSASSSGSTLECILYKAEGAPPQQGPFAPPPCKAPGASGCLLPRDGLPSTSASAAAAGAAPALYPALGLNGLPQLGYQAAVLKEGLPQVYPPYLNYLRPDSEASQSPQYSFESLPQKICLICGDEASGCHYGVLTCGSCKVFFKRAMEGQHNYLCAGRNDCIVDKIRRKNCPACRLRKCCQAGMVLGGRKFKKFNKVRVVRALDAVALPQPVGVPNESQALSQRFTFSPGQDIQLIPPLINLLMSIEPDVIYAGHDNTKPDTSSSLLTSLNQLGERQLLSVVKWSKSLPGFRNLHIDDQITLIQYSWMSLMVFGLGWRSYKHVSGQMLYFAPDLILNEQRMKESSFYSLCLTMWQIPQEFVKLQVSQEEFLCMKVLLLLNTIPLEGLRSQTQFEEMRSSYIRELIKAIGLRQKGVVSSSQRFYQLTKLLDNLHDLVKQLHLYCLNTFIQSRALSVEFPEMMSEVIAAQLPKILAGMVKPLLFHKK
Sequence of Estrogen receptor (Homo sapiens) (P03372 whole entry, looked up): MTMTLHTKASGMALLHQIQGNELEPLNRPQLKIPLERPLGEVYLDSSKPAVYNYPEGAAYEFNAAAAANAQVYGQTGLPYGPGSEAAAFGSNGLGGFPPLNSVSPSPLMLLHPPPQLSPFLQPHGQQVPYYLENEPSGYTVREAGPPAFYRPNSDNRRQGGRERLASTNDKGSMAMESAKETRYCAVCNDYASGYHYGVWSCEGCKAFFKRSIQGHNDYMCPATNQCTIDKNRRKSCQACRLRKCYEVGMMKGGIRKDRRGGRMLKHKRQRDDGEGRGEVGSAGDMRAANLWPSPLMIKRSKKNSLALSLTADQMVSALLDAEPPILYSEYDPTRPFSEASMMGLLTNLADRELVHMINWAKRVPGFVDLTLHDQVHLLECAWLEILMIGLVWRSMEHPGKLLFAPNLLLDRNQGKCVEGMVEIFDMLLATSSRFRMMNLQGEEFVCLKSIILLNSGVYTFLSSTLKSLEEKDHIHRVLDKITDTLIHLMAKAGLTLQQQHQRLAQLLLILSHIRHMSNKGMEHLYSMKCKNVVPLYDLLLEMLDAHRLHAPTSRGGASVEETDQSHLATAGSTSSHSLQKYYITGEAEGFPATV
Sequence of Estrogen receptor beta (Homo sapiens) (Q92731 whole entry, looked up): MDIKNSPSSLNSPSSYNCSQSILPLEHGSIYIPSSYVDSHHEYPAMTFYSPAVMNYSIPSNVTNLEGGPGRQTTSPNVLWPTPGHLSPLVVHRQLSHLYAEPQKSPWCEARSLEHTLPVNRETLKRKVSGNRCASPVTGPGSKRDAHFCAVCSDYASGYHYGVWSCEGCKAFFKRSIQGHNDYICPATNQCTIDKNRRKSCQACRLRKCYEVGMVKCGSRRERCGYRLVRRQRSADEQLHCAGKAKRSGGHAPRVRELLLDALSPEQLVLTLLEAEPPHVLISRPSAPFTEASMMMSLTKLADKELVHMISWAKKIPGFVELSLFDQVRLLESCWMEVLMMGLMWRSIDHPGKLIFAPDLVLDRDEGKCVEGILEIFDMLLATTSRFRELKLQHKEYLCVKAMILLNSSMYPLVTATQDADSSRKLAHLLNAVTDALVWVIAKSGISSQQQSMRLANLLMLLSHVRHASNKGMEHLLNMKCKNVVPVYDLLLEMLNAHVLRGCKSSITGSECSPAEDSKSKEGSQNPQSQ
Sequence of Thyrotropin-releasing hormone receptor (Homo sapiens) (P34981 whole entry, looked up): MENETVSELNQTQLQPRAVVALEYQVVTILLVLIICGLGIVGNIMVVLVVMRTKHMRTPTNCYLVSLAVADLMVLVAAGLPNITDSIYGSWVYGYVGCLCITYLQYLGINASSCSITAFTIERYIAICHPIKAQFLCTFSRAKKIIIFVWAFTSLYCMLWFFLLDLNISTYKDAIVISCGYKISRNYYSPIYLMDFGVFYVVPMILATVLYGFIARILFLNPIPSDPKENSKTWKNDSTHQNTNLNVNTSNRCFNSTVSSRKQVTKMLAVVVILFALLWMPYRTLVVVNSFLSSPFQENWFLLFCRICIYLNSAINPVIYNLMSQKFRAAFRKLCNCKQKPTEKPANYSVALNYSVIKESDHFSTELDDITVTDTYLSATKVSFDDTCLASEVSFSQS
Sequence of Thyrotropin receptor (Homo sapiens) (P16473 whole entry, looked up): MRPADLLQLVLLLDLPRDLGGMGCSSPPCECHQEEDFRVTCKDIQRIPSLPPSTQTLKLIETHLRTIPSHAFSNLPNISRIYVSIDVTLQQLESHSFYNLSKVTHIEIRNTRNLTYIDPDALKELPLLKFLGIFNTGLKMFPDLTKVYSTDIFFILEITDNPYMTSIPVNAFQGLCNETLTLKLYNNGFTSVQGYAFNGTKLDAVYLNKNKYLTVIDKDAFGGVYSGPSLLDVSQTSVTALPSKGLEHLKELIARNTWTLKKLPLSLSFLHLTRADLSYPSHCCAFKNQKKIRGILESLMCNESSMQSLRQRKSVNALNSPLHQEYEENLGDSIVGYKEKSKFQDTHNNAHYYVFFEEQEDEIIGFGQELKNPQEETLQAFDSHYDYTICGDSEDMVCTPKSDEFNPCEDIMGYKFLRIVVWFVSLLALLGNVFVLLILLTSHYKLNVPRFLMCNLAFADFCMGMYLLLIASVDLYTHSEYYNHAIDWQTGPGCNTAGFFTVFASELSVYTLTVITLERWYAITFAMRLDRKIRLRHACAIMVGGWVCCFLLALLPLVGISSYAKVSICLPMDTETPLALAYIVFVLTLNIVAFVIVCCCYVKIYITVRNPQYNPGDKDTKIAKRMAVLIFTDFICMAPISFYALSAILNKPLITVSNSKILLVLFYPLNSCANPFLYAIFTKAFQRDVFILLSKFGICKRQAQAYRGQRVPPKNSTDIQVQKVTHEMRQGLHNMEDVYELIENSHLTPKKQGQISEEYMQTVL
Sequence of Androgen receptor (Homo sapiens) (P10275 whole entry, looked up): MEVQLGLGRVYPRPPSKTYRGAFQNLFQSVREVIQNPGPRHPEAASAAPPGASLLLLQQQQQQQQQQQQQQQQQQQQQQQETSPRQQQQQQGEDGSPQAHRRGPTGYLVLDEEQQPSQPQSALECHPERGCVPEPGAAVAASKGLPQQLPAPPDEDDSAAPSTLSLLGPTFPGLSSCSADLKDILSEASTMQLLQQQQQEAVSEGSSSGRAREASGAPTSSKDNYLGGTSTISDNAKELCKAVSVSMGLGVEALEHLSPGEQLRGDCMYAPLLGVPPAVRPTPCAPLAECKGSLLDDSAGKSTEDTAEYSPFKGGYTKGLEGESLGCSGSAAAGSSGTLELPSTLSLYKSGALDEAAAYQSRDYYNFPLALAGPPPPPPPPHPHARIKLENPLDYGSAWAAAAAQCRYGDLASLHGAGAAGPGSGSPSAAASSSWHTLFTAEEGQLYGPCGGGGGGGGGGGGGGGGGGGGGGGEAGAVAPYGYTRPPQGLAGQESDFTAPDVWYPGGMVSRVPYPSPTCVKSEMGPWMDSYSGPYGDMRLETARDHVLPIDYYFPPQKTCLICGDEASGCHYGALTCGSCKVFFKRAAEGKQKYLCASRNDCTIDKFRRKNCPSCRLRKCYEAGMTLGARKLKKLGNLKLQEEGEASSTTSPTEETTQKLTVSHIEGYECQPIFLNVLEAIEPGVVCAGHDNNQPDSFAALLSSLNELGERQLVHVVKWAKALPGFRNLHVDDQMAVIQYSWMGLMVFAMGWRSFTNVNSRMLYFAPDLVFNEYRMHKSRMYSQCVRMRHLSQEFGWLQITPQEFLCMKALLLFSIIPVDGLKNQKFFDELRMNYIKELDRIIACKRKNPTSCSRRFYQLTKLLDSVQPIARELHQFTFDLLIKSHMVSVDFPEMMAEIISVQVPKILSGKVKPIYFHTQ

N#C/C(N)=C(/N)C#N
not listed: [18] | [19] | [20]
inactive: all other assays above

c1ccc(C2CC2)c(OCC2=NCCN2)c1
not listed: [8] | [20]
inactive: all other assays above

[O-][Cl+]O
not listed: [8] | [9] | [18]
inactive: all other assays above

Cc1ccc(N)cc1C
not listed: [18] | [20]
inactive: all other assays above

— PubChem BioAssay (Tox21)
